Screening data (PubChem)
DAX1 inh-1 – DAX1 (NR0B1) inhibitors, primary screen, cell-based, HEK293, Gal4-DAX1, luciferase luminescence; 0.99% of 340,000 active; AID 504766, 2011; inhibition, % at 6.75 µM; Nuclear receptor subfamily 0 group B member 1 (Homo sapiens), P51843; HEK293 Gal4-DAX1 luciferase reporter;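 active = inhibition above the mean over all tested compounds plus 3 SD, cut at about 4.2% in these data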;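 also: 0% = DAX1-transfected cells with DMSO and 100% = empty-vector control cells with DMSO; inhibition shows as a rise in luminescence from relieved DAX1 repression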
DAX1 inh-2 – DAX1 (NR0B1) inhibitors on StAR promoter, primary screen, cell-based, luminescence, SF-1 (NR5A1), full-length DAX-1; 1.1% of 370,000 active; inhibition, % at 6.8 µM; AID 652010, 2013; HEK293T StAR-luciferase reporter, SF-1/DAX-1 repression relief;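 active = inhibition above the mean over all tested compounds plus 3 SD, cut at about 3.6% in these data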;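 also: 0% = DAX-1 cells with DMSO and 100% = cells lacking DAX-1 with DMSO; higher inhibition means more luminescence from relief of DAX-1 repression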
hgDAF12 agonist – H. glycines DAF-12 receptor agonists, primary screen, cell-based, luminescence, HEK293, GAL4 fusion, UAS-luciferase; Nuclear hormone receptor DAF-12 (Heterodera glycines), GAL4 fusion; HEK293 GAL4-hgDAF12 UAS-luciferase reporter, agonist luminescence; normalized to butyrate control; activation, % at 6.8 µM; 1.8% of 370,000 active;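 active = activation above a cutoff set at the mean of all screened compounds plus 3 SD, cut at about 10% in these data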;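 also: 0% = DMSO wells and 100% = sodium butyrate wells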
hcDAF-12 act – H. contortus DAF-12 nuclear receptor activators, primary screen, cell-based, luminescence, HEK293, lit1-tk-luc reporter | AID 652067, 2013 | activation, % at 6.8 µM | 1.4% of 370,000 active | HEK293 hcDAF-12 lit1-tk-luc reporter; 0% DMSO, 100% Δ7-dafachronic acid;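 active = activation above the mean of all tested compounds plus 3 SD, cut at about 5.5% in these data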;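 also: 100% = response to 3 µM Δ7-dafachronic acid high control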
ssDAF-12 act – S. stercoralis DAF-12 nuclear receptor activators, primary screen, cell-based, luminescence, HEK293, GRIP1 co-expression, lit1-tk-luc; Nuclear hormone receptor DAF-12 (Strongyloides stercoralis); HEK293 ssDAF-12/GRIP1 lit1-tk-luc reporter; % of 3 µM dafachronic acid response; activation, % at 6.8 µM; 1% of 370,000 active; AID 652126, 2013;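 active = activation above the mean over all tested compounds plus 3 SD, cut at about 0.9% in these data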;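 also: 0% = DMSO-only wells and 100% = 3 µM delta7-dafachronic acid wells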
DAX1 inh confirm – DAX1 (NR0B1) inhibitors relieving SF-1 repression, confirmation, cell-based, luminescence, HEK293T, full-length DAX-1, SF-1 activated StAR promoter; shares compounds with DAX1 inh-2; 87% of 2,400 active; inhibition, % at 6.8 µM; HEK293T StAR-promoter luciferase reporter, SF-1/DAX-1 repression;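 active = inhibition above the average of every tested compound plus 3 SD, cut at about 3.8% in these data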;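 also: 0% = DAX-1 cells with DMSO and 100% = no DAX-1 control cells with DMSO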
SF1 AF2mut Luc – StAR reporter signal changes without DAX1, counter-screen for DAX1 inhibitor project, cell-based, luminescence, AF-2 mutant SF-1, transactivation; shares compounds with DAX1 inh-2; HEK293 StAR-luciferase, SF-1 AF2 mutant; inhibition, % at 6.8 µM; 78% of 2,400 active;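 active = inhibition above the mean of all tested compounds plus 3 SD, cut at about 3% in these data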;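 also: 0% = DAX-1 transfected cells with DMSO and 100% = cells without DAX-1 with DMSO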
LXRb hcDAF ctr – LXR agonists, Gal4 luciferase reporter, confirmation, counter-screen for hcDAF-12 agonist project, cell-based, luminescence, HEK293, H. contortus campaign; shares compounds with hcDAF-12 act; HEK293 Gal4-LXR tk-luc reporter, 24 h; normalized: DMSO 0%, positive control 100%; activation, % at 6.8 µM; 3,400 tested, under 10 active;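 active = mean percent activation of the reporter above a cutoff set as the average over tested compounds plus their standard deviation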
Target sequence (P55055 whole entry, looked up, the tested form may be a part): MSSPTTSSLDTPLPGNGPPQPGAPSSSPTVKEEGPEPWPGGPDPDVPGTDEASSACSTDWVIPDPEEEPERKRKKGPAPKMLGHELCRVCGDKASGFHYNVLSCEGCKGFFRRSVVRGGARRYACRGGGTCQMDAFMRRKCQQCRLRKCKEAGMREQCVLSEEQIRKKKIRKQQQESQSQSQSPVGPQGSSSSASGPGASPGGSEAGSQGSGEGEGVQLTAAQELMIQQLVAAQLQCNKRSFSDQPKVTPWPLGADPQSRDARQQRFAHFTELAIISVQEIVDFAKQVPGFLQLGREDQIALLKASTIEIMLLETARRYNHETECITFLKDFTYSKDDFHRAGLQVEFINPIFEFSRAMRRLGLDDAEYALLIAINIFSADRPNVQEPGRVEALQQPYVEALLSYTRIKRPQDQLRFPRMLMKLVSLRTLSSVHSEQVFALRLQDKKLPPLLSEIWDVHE
hcDAF12 ag – H. contortus DAF-12 receptor agonists, confirmation, cell-based, luminescence, HEK293, lit1-tk-luc, triplicate. shares compounds with hcDAF-12 act. HEK293 hcDAF-12 lit1-tk-luc reporter; % of Δ7-dafachronic acid response. activation, % at 6.8 µM. 61% of 3,400 active. AID 743032, 2013;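 active = mean activation across triplicate tests above the threshold derived from the earlier primary screen, cut at about 5.5% in these data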;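 also: 0% = DMSO only wells and 100% = 3 µM Δ7-dafachronic acid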
hgDAF12 conf – H. glycines DAF-12 receptor agonists, confirmation, cell-based, luminescence, HEK293, GAL4-LBD fusion; shares compounds with hgDAF12 agonist; HEK293 GAL4-hgDAF12 luciferase reporter, agonist mode; percent of butyrate response; activation, % at 6.8 µM; 80% of 3,300 active;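 active = mean activation over triplicate wells above the hit cutoff derived from the earlier primary screen, cut at about 11% in these data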;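 also: 0% = DMSO low control and 100% = 2 mM sodium butyrate high control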
LXR ag 2 – LXR agonists, Gal4 luciferase reporter, confirmation, counter-screen for hgDAF-12 agonist project, cell-based, luminescence, HEK293, H. glycines campaign | shares compounds with hgDAF12 agonist | 24 h | activation, % at 6.8 µM | 3,300 tested, under 10 active | AID 743051, 2013;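 active = mean activation of the triplicate above a set limit carried over from the primary screen, none filed active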
Starred values were filed as active, the others as inactive; · = not tested or not shown. Only some compounds are listed: those with a hit (about 4.1% of all), similar ones and a draw of the others.

SMILES | DAX1 inh-1 | DAX1 inh-2 | hgDAF12 agonist | hcDAF-12 act | ssDAF-12 act | DAX1 inh confirm | SF1 AF2mut Luc | LXRb hcDAF ctr | hcDAF12 ag | hgDAF12 conf | LXR ag 2
O=C(Nc1ccc(N2CCCCC2)cc1)c1ccccc1 | -1 | 7.3* | 15* | 7.2* | 0 | 17* | 6.7* | 2 | 5 | 17* | 1
NCCc1c(C(=O)O)[nH]c2ccc([N+](=O)[O-])cc12 | 1 | 0 | -1 | 0 | -2 | · | · | · | · | · | ·
O=C(Nc1cccnc1Cl)c1ccc2c(Cl)c3c(nc2c1)CCC3 | 2 | 5.0* | 17* | 6 | 0 | 16* | 6.1* | · | · | 20* | 1
CCNC(=O)N1CCN(c2ccc(N3CCN(C(=O)NCC)[C@@H](C)C3)c(C)c2)[C@@H](C)C1 | · | 0 | 0 | -2 | -1 | · | · | · | · | · | ·
COc1ccc2nc(NC(=O)C3CCCO3)sc2c1 (configuration not stated) | 4.3* | 5.8* | 15* | 4 | 0 | 11* | 6.1* | · | · | 12* | 1
N#CC1(P(=O)(c2ccccc2)c2ccccc2)CCCC1 | 0 | 0 | 2 | -1 | -1 | · | · | · | · | · | ·
CCN=c1scc(-c2ccc(F)cc2)n1/N=C/c1ccccn1 | 2 | 6.8* | 21* | 2 | -2 | 7.2* | 4.8* | · | · | 8 | 0
COCCN1Cc2cc(C(=O)OC)c3c(c2C1=O)c1cc(OC)ccc1n3S(=O)(=O)c1ccc(C)cc1 | · | -1 | 0 | 3 | -1 | · | · | · | · | · | ·
Cc1c(C(=O)Nc2ccccc2)csc1-c1ccccc1 | 0 | 6.0* | 20* | 8.1* | 1.7* | 16* | 5.6* | 2 | 6.5* | 25* | 1
COCC1CCCN(C(=O)c2ccc3oc(CCCc4ccccc4)nc3c2)C1 (configuration not stated) | -1 | -2 | -2 | -3 | -1 | · | · | · | · | · | ·
Cc1ccnc(NC(=O)c2oc3ccccc3c2C)c1 | 0 | 11* | 22* | 20* | 3.0* | 9.2* | 3.7* | 2 | 15* | 20* | 1
CN(CC(=O)Nc1cccc(F)c1)C(=O)c1ccccc1CCc1ccccc1 | 0 | -1 | -1 | -1 | -1 | · | · | · | · | · | ·
O=c1c2ccccc2nc2n1CCc1c-2[nH]c2ccccc12 | 4.9* | 7.8* | 25* | 13* | 3.6* | 19* | 12* | 2 | 14* | 24* | 1
N/C(=N\OC(=O)c1ccc2ccccc2c1)c1ccc(Br)cc1 | -1 | 0 | 3 | 1 | 0 | · | · | · | · | · | ·
C/C(=N\Nc1nc2ccccc2s1)c1ccc2c(c1)OCO2 | 1 | 1 | 7 | 2 | 0 | · | · | · | · | · | ·
C=CCOc1ccc(/C=N/Nc2ccccn2)cc1OC | 2 | 5.3* | 14* | 1 | -1 | 4.7* | 3 | · | · | 11* | 0
Cc1cc(N2CCN(CC(C)(C)O)C[C@H]2C)ccc1N1CCN(Cc2ccccc2)[C@H](C)C1 | · | -2 | 1 | -3 | 0 | · | · | · | · | · | ·
NC(=O)COC(=O)C12CC3CC(CC(O)(C3)C1)C2 | 0 | 0 | -1 | -2 | -1 | · | · | · | · | · | ·
CCn1c(C)cc(C(=O)COC(=O)c2cccnc2SC)c1C | 7.9* | 5.9* | 15* | 5 | 0 | 6.1* | 4.4* | · | · | 14* | 1
CCn1c(C)cc(C(=O)CSc2nnnn2C2CCCC2)c1C | 3 | 9.6* | 13* | 3 | 0 | 13* | 7.4* | · | · | 17* | 1
C[C@@H]1C=C(C(=O)O)O[C@H](OCc2ccc(CO)cc2)C1 | 2 | 1 | -1 | -1 | -1 | · | · | · | · | · | ·
COc1ccccc1NC(=O)NC1(C(=O)N2CCCCC2)CCCCC1 | 1 | 0 | 2 | -2 | -1 | · | · | · | · | · | ·
Cc1ccc(Nc2nc3ccccc3s2)cc1 | 3 | 4.7* | 26* | 9.7* | 2.4* | 15* | 7.3* | 2 | 7.9* | 24* | 1
Cn1cccc1CNC(=O)Nc1ccc(Cl)c(Cl)c1 | 0 | 1 | 9 | 4 | -1 | · | · | · | · | · | ·
COc1ccc(C2CC(=O)C(c3cccc(F)c3)=CN2Cc2ccccc2)cc1 (configuration not stated) | · | -1 | 1 | -2 | -1 | · | · | · | · | · | ·
O=C(Nc1ccc(SC(F)(F)F)cc1)c1ccccn1 | 0 | 6.1* | 22* | 8.4* | 1.1* | 15* | 3 | 2 | 11* | 20* | 1
Cc1c(C(=O)Nc2ccccn2)oc2ccccc12 | 3 | 4.7* | 14* | 13* | 3.3* | 11* | 5.8* | 2 | 17* | 23* | 1
Cn1ccnc1SCC(=O)N1CCc2ccccc21 | 2 | 5.5* | 20* | 3 | 0 | 7.1* | 5.6* | · | · | 9 | 0
